Only some compounds are listed: those with a hit (about 1.8% of all), similar ones and a draw of the others.
LYPLA2 counter = counter-screen for PME1 inhibitors: inhibitors of human LYPLA2. O95372. recombinant LYPLA2, FP-Rh probe fluorescence polarization. hit rate 0.38% among 320,000. inhibition, % at 5.9 µM;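 active means inhibition above the screen-wide mean plus 3 SD, limit set per campaign, cut at about 26% in these data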
LYPLA1 counter = LYPLA1 (human) inhibition in PME1 counter-screen. AID 2174. recombinant LYPLA1, FP-Rh probe fluorescence polarization. O75608. hit rate 0.16% among 320,000. inhibition, % at 5.9 µM;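 active means inhibition above the mean of all tested compounds plus 3 SD, set per campaign, cut at about 14% in these data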;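 further: inhibitors block serine hydrolase probe labeling of LYPLA1 so polarization falls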
PAD4 FP inh = blocks human protein arginine deiminase 4; AID 485272; hit rate 0.41% among 330,000; Q9UM07; recombinant PAD4, RCA probe fluorescence polarization; inhibition, % at 6.36 µM;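 active means percent inhibition above a cutoff equal to the mean of all tested compounds plus 3 SD, cut at about 15% in these data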
Target sequence (Q9UM07 whole entry, looked up): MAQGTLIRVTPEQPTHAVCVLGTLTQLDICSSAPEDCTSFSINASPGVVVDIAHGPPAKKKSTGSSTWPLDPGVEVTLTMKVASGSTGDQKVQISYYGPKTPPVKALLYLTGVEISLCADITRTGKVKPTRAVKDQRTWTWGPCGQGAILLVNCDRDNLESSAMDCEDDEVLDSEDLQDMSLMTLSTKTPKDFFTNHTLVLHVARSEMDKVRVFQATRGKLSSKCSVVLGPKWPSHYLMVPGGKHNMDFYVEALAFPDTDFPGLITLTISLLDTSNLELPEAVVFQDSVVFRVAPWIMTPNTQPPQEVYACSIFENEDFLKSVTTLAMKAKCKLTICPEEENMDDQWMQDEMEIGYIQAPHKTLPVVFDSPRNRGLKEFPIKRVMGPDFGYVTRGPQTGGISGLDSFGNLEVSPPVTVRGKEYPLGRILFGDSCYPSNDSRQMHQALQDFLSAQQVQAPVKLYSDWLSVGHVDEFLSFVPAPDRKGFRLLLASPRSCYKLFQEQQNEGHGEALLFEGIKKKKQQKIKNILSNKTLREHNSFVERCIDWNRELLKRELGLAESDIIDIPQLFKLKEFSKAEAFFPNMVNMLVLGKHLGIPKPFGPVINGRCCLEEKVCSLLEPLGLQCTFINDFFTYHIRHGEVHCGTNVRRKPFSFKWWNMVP
PME-1 primary = blocks human protein phosphatase methylesterase 1 | AID 2130 | Q9Y570 | inhibition, % at 5.9 µM | recombinant PME-1, FP-Rh probe fluorescence polarization | hit rate 0.53% among 320,000;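 active means inhibition above the campaign mean of all compounds plus 3 SD, cut at about 26% in these data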;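 further: competitive labeling of PME-1 active site by serine hydrolase directed probe; inhibitors block probe labeling so polarization falls and inhibition rises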
Fam108B inh = Fam108B inhibition, counter-screen for RBBP9 inhibitors | recombinant Fam108B, FP-Rh probe fluorescence polarization | inhibition, % at 9.51 µM | hit rate 0.33% among 300,000 | AID 1947;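 active means inhibition above the screen mean inhibition plus 3 SD, computed separately per campaign, cut at about 18% in these data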;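 further: inhibitors lower polarization as less probe binds the enzyme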
GSTO1 inh = counter-screen for RBBP9 inhibitors: inhibitors of human GSTO1 | P78417 | recombinant GSTO1, activity-based probe fluorescence polarization | inhibition, % at 5.96 µM | hit rate 1.1% among 300,000 | AID 1974;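 active means inhibition above the campaign mean inhibition plus 3 SD, cut at about 35% in these data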
GSTO1 inh conf = GSTO1 (human) inhibition, confirmation. AID 2176. recombinant GSTO1, probe fluorescence polarization. shares compounds with GSTO1 inh. inhibition, % at 5.96 µM. hit rate 54% among 2,400;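 active means inhibition above the primary screen's cutoff, its mean inhibition plus 3 SD, cut at about 35% in these data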;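 further: loss of polarization as inhibitors block binding of rhodamine sulfonate ester activity probe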
LYPLA1 confirm = counter-screen for PME1 inhibitors: confirmation of human LYPLA1 inhibitors; recombinant LYPLA1, FP-Rh probe fluorescence polarization; AID 2233; inhibition, % at 5.9 µM; shares compounds with LYPLA1 counter; hit rate 69% among 480;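 active means mean inhibition across replicates above the hit cutoff set in the primary screen, cut at about 15% in these data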;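 further: loss of FP-Rh probe labeling of LYPLA1 seen as lower polarization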
LYPLA2 conf = LYPLA2 (human) inhibition, confirmation counter-screen. inhibition, % at 5.9 µM. hit rate 72% among 1,100. recombinant LYPLA2, FP-Rh probe fluorescence polarization. shares compounds with LYPLA2 counter;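 active means mean inhibition across replicates above the hit cutoff set in the primary screen, cut at about 26% in these data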;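 further: blocked labeling of the enzyme by serine hydrolase FP-Rh probe lowers polarization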
PAD4 FP conf = PAD4 (human) inhibition, confirmed | shares compounds with PAD4 FP inh | recombinant PAD4, RCA probe fluorescence polarization | inhibition, % at 6.36 µM | hit rate 28% among 1,200 | AID 488796;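 active means mean inhibition across replicates above the hit cutoff set by the earlier primary screen, cut at about 15% in these data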;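 further: inhibitors block active-site labeling by the probe so polarization falls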
A number is an active result; – = inactive; · = no result shown; ! = repeats disagree.

SMILES	LYPLA2 counter	LYPLA1 counter	PAD4 FP inh	PME-1 primary	Fam108B inh	GSTO1 inh	GSTO1 inh conf	PAD4 FP conf	others
O=C(O)CCCCCCCCCCCc1ccccc1	–	18	–	–	–	–	·	·	LYPLA1 confirm=27
Oc1c(Br)cc(Br)cc1C=Nc1cccc2ncccc12	–	–	37	–	–	73	–	–
O=C(NC1(O)C(=O)c2ccccc2C1=O)c1ccc(C(F)(F)F)cc1	–	–	40	–	–	84	77	40
CCCn1c(=O)n(C)c(=O)c2c(SCC(=O)NC34CC5CC(CC(C5)C3)C4)nc(CC(C)C)nc21	–	–	–	–	–	–	·	·
O=C(NC1CCN(CC(=O)N(c2ccccc2)c2ccccc2)CC1)c1ccc([N+](=O)[O-])cc1	–	–	–	–	–	–	·	·
CN(C)c1ccc(N/C=C/C(=O)c2ccccc2)cc1	–	–	17	–	–	62	–	–
COC(=O)c1cc(OC)nc(OC)c1	–	–	–	–	–	–	·	·
C=C[C@]1(C)C[C@@H](OC(=O)CSCCN(CC)CC)[C@]2(C)C(C)CC[C@]3(CCC(=O)[C@H]32)[C@@H](C)[C@@H]1O (stereo not given in full)	–	15!	–	–	–	–	·	·	LYPLA1 confirm=–
O=C1CCC([N+](=O)[O-])C(c2ccc(-c3ccccc3)cc2)N1 (stereo not given)	–	22	–	–	–	–	·	·	LYPLA1 confirm=24
Cc1cccc(C)c1NC(=O)COC(=O)c1ccccc1Nc1ccccc1	–	–	–	–	–	–	·	·
O=[N+]([O-])c1cc(Cc2ccccc2)cc(C=Nc2ccc(N3CCOCC3)cc2)c1O	–	–	24.4	–	–	68.7	–	–
O=C(NCCCO)NC12CC3CC(CC(C3)C1)C2	–	–	–	–	–	–	·	·
Cc1ccc(S(=O)(=O)Nc2cc(Cl)c(O)c3ncccc23)cc1	–	–	36.3	–	–	61.3	–	–
CCOc1cc(/C=C2/C(=O)N(c3ccccc3)N=C2C)ccc1OC(=O)c1ccco1	–	–	47.0	–	–	65.2	–	–
CC(C)(C)c1cc(C(=O)N/N=C/c2ccc(-c3ccccc3[N+](=O)[O-])o2)n[nH]1	36	26	48	32	–	52	–	–	LYPLA1 confirm=–;LYPLA2 conf=–
CCOC(=O)C1=C(C)NC(=O)NC1c1c(O)ccc2ccccc12 (stereo not given)	–	–	–	–	–	–	·	·
COc1ccc(-c2csc(-n3ncc(-c4ccccn4)c3N)n2)cc1	–	–	–	–	–	–	·	·
CCCCOc1ccc(C2OC34CCCCC3C(C#N)(C#N)C2(C#N)C(=N)O4)cc1 (stereo not given)	–	–	–	–	–	–	·	·
O=C(c1ccsc1)N1CCCC(N2CCN(c3cccc(Cl)c3)CC2)C1 (stereo not given)	–	–	–	–	–	–	·	·
Cc1ccc2cc(CN(Cc3cccs3)C(=O)c3ccco3)c3nnnn3c2c1C	–	–	–	–	–	–	·	·
O=C(CN1CCN(C(=O)c2ccco2)CC1)Nc1cc(C(F)(F)F)ccc1Cl	–	91	–	–	–	–	·	·	LYPLA1 confirm=92
O=c1oc2ccccc2c(O)c1CN1CCCCC1	–	–	–	–	–	–	·	·
CN1CCN(CCCNC(=O)C2CCN(c3nnc(-n4cccc4)s3)CC2)CC1	–	–	–	–	–	–	·	·
CCOc1ccc(C2OC34CCCCC3C(C#N)(C#N)C2(C#N)C(=N)O4)cc1OC (stereo not given)	–	20.9	34.5	–	–	39.3	–	18.1	LYPLA1 confirm=–
O=c1cc(-c2ccccc2)[nH][nH]1	–	–	34.7	–	–	38.1	–	–
SMILES	LYPLA2 counter	LYPLA1 counter	PAD4 FP inh	PME-1 primary	Fam108B inh	GSTO1 inh	GSTO1 inh conf	PAD4 FP conf	others
COc1ccc(-c2[nH]nc3c2C(c2ccsc2)C(C#N)=C(N)O3)cc1 (stereo not given)	–	–	–	–	–	–	·	·
CC1CC(C)(C)NC(=S)N1CC(=O)NCc1ccc2c(c1)OCO2 (stereo not given)	–	–	–	–	–	–	·	·
CC(NC(=O)Nc1ccc(O)cc1)(C(F)(F)F)C(F)(F)F	–	–	64.3	–	–	43.8	–	–
N#C/C(=C(/O)c1ccc(Cl)cc1)c1nc2ccccc2[nH]1	–	–	–	–	–	–	·	·
O=C1C(Cl)=C(NCc2cccnc2)C(=O)c2ccccc21	–	–	21.4	–	–	76.8	57.0	–
CCOC(=O)c1nn(-c2ccccc2)c(-c2ccccc2)c1C(=O)c1ccccc1	–	18	–	–	–	–	·	·	LYPLA1 confirm=–
N#C/C(=N\Nc1ccc(F)cc1)C(=O)C1CC1	–	–	–	–	–	–	·	·
CN(c1ccccc1)S(=O)(=O)c1cccc(NC(=O)c2ccc(Cl)c([N+](=O)[O-])c2)c1	·	·	–	·	·	·	·	·
CC(Oc1cccc(Cl)c1)C(=O)Nc1ccc(S(=O)(=O)N(C)C2CCN(C)CC2)cc1 (stereo not given)	–	–	–	–	·	·	·	·
Oc1ccc2ccccc2c1/C=N/Nc1ccccc1	–	–	–	–	–	–	·	·
Nc1ccccc1Nc1nc2ccccc2[nH]1	–	–	–	–	–	–	·	·
Cc1ccc(CNS(=O)(=O)c2ccc(-n3cnnn3)c(C)c2)cc1	–	–	–	–	–	–	·	·
COCCn1c(N)c(S(=O)(=O)c2cccs2)c2nc3ccccc3nc21	–	–	21.9	–	–	81.0	–	–
O=C1C=C(Nc2ccccc2O)c2ccccc2C1=O	–	–	64.6	–	–	71.5	73.6	31.2
Cc1ccc(-c2cc(C(F)F)nc(NCC3CCCO3)n2)cc1 (stereo not given)	–	–	–	–	–	–	·	·
CN(C)c1ccc(N/C=C/C(=O)C(C)(C)C)cc1	–	–	18	–	–	83	–	–
CN(C)c1cc(Cl)c2nonc2c1N	–	–	40	–	–	60	–	–
CC(C)CN(C(=O)COC(=O)COc1ccc2c(c1)CCC2)c1c(N)n(Cc2ccccc2)c(=O)[nH]c1=O	–	–	–	–	–	–	·	·
O=C(O)/C=C\C(=O)Nc1ccc(N2CCN(c3ccc(Cl)c(Cl)c3)CC2)cc1	–	–	–	–	–	–	·	·
CC1(C)Nc2ccc(O)cc2-c2c1ssc2=S	–	–	41.1	–	–	63.0	–	17.5

Screening data deposited in PubChem BioAssay by The Scripps Research Institute Molecular Screening Center.
